Bioassay records deposited in PubChem by several laboratories.
Mcl1-Bid inh = Mcl-1/Bid binding inhibitors, primary screen, biochemical, TR-FRET, 1536-well; TR-FRET Mcl-1/Bid-Dy647 peptide binding; inhibition, % at 21.7 µM; 0.97% of 220,000 active;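 active = compounds that cut the binding signal by more than half at the single screening dose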;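 note: His-tagged Mcl-1 with europium anti-His antibody binding Bid BH3 peptide; 0% = Mcl-1 plus peptide wells and 100% = peptide-only wells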
Target sequence (Q07820 whole entry, looked up): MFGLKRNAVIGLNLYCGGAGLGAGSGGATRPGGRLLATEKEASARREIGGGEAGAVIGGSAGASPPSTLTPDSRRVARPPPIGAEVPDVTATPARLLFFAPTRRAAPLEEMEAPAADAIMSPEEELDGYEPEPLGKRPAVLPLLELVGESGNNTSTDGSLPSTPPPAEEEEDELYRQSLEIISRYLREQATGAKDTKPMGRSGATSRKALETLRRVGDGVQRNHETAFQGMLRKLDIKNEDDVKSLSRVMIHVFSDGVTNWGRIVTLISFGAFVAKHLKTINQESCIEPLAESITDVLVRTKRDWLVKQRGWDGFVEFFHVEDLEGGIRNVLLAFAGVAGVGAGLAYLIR
GLD-1 RNA inh = GLD-1/TGE RNA complex disruptors, primary screen, biochemical, fluorescence polarization. purified GLD-1 + fluorescein TGE RNA. inhibition, % at 5.96 µM. 0.44% of 320,000 active;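 active = percent inhibition above a per-plate cutoff, the plate mean of test compounds plus 3 SD, cut at about 30% in these data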;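 note: 0% = DMSO wells with GLD-1 and probe and 100% = wells lacking GLD-1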
Bim-Mcl-1 = inhibitors of Bim peptide binding to Mcl-1, primary screen, biochemical, bead-based flow cytometry, multiplex; Bim peptide-Mcl-1 binding; 0.1% of 190,000 active; inhibition, % at 10 µM; Induced myeloid leukemia cell differentiation protein Mcl-1 (Homo sapiens), Q07820; in the data active = inhibition above about 40%;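 note: 0% = no compound tracer wells and 100% = peptide blocker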
Bcl-xL primary = inhibitors of human Bcl-xL, primary screen, biochemical, fluorescence polarization, HTS; AID 2129, 2009; inhibition, % at 10.9 µM; Bcl-2-like protein 1 (Homo sapiens), Q07817; GST-Bcl-xL / FITC-Bim BH3 peptide fluorescence polarization; 0.7% of 320,000 active;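 active = inhibition above the mean of all tested compounds plus 3 SD, cutoff set per campaign, cut at about 30% in these data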;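 note: 0% = DMSO wells and 100% = unlabeled Bim-BH3 peptide competitor; inhibitors lower millipolarization by displacing the labeled peptide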
Target sequence (Q07817 whole entry, looked up): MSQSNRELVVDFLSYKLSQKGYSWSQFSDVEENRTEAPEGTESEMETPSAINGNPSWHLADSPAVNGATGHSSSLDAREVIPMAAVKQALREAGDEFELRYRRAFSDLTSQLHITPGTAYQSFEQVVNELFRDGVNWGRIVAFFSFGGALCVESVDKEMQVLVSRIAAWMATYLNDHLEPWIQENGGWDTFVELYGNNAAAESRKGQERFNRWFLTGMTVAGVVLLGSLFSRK
MCL1-BIM inh = inhibitors of MCL1 binding to BIM-BH3, primary screen, biochemical, fluorescence polarization | Induced myeloid leukemia cell differentiation protein Mcl-1 (Homo sapiens), Q07820 | GST-MCL1 / FITC-Bim-BH3 fluorescence polarization | inhibition, % at 10.9 µM | 0.68% of 320,000 active;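 active = inhibition above the mean inhibition of all tested compounds plus 3 SD, set per campaign, cut at about 40% in these data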;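 note: 0% = DMSO wells and 100% = unlabeled Bim-BH3 peptide control; higher means more loss of mP so more displacement of Bim peptide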
Mcl1-Noxa inh = Mcl-1/Noxa binding inhibitors, primary screen, biochemical, TR-FRET, 1536-well | Induced myeloid leukemia cell differentiation protein Mcl-1 (Homo sapiens), Q07820 | 1.5% of 220,000 active | TR-FRET Mcl-1/Noxa peptide binding, 2 h | inhibition, % at 21.7 µM | AID 1022, 2008;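 active = compounds that cut the protein-peptide binding signal by more than 50% relative to plate controls in a single-dose test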;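 note: His-tagged Mcl-1 with rhodamine Noxa BH3 peptide and terbium anti-His antibody; 0% = Mcl-1 plus Noxa peptide wells and 100% = peptide-only wells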
Active calls of the source: *; . = no result shown; + = active, no number. Sampled rows, rich in hits. Any-hit rate of the full collection: about 2.3%.

SMILES	Mcl1-Bid inh	GLD-1 RNA inh	Bim-Mcl-1	Bcl-xL primary	MCL1-BIM inh	Mcl1-Noxa inh
O=C1CCc2cc(S(=O)(=O)NCc3ccc(F)cc3)cc3c2N1CCC3	.	-6	.	-2	-2	.
COc1cc(/C=C2/C(C)=C(C#N)c3nc(N)c(C#N)c(C)c32)ccc1OCC(=O)O	-69	9	4	31*	29	18
COC/C=C/C1=CC2=CC(=O)C(C)(OC(=O)c3cnc4ccccc4n3)C(=O)C2=CN1C1CCCCC1 (stereo not drawn)	.	14	.	22	28	.
O=C1c2cccc3cccc(c23)C(=O)N1CCCN1CCN(c2ccc(F)cc2)CC1	-33	3	-3	8	-2	21
O=C(CN1C(=O)NC2(CCOc3ccccc32)C1=O)c1ccc(F)c(F)c1 (stereo not drawn)	.	4	.	3	-5	.
O=[N+]([O-])c1cc(-c2ccc(/C=N/c3nc4ccccn4c3-c3ccco3)o2)ccc1Cl	65*	26	1	25	30	65*
CCOc1ccc(N2Nc3n[nH]c(N)c3N2)cc1	-28	1	0	3	0	1
NC(=O)c1ccccc1Nc1nc(NCCO)nc(N2CCCC2)n1	.	-1	.	5	10	.
O=C(Nc1ccc2oc(=O)ccc2c1)c1ccc(-c2ccc(Cl)cc2)o1	56*	5	-7	5	2	-15
COc1ccc([C@H]2CC(=O)C=C(c3cccc(OC)c3OC)C2)cc1OC	.	0	.	2	3	.
Cc1ccc(CSc2nnc([C@@H]3CCCN3)o2)cc1	63*	4	-1	7	10	50
Cc1c(C(=O)N/N=C/c2ccc(O)c(Br)c2)sc(N)c1C#N	-24	-39	6	-20	-51	72*
CN(C)c1ccc(Sc2nnc(NC(=O)Nc3ccc(Cl)cc3Cl)s2)cc1	18	7	-6	6	4	89*
CCOC1=C/C(=C/c2c(N)n3nc(-c4ccccc4)sc3nc2=O)C=CC1=O	-33	.	-1	.	.	89*
Cn1cc(Cl)c(C(=O)Nc2nc3ccc([N+](=O)[O-])cc3s2)n1	52*	1	-1	4	7	62*
Cc1ccc(OCCN2CCN(CC(O)Cn3c4ccccc4c4ccccc43)CC2)cc1 (stereo not drawn)	66*	4	-1	4	3	-7
O=C(Nc1ccc(OC(F)(F)C(F)F)c(NC(=O)c2cccc(F)c2)c1)c1cccc(F)c1	-11	-4	-4	0	0	3
O=S(=O)(Nc1ncccn1)c1ccc(NC(=S)Nc2ccccc2Cl)cc1	-35	2	.	6	11	9
COC(=O)c1ccccc1NC(=O)CSc1nncn1-c1ccccn1	.	3	.	6	7	.
CC(=O)n1cc(Nc2ccccc2C(=O)O)c2ccccc21	-28	1	-2	11	5	11
O=C(Oc1ccc2c(c1)OCO2)c1cc2c(s1)CCC2	-42	2	-1	1	7	57*
COc1ccc(/C=C(\C#N)C(=O)Nc2cc(C)c(Cl)cc2OC)cc1O	10	1	.	5	-5	71*
COc1ccc(C2(c3ccc(OC)cc3)NC(=O)N(CC(=O)NC3CCS(=O)(=O)C3)C2=O)cc1 (stereo not drawn)	.	2	.	.	.	.
O=C(Nc1ccnc(=O)[nH]1)c1sc2ccccc2c1Cl	58*	-3	.	5	4	11
Cc1cc(-c2csc(N)n2)c(C)n1C	-40	15	8	41*	42*	12
SMILES	Mcl1-Bid inh	GLD-1 RNA inh	Bim-Mcl-1	Bcl-xL primary	MCL1-BIM inh	Mcl1-Noxa inh
CCCc1cc2c(=O)c(-c3nc4ccccc4s3)c(COCC(=O)O)oc2cc1O	2	.	1	.	.	73*
O=C(O)CSc1cc(C(=O)c2ccccc2O)cn2c(=O)c3c(-c4ccccc4)csc3nc12	-33	-4	0	5	15	86*
O=C(O)/C=C/c1ccc(O)c(O)c1	-25	-3	0	6	-2	60*
O=c1cc(CO)oc(C(Nc2ccccn2)c2cccc(F)c2)c1O (stereo not drawn)	46	3	0	9	31	52*
CCCNC(=O)c1c(N)n(-c2cccc(OC)c2)c2nc3ccccc3nc12	-1	6	0	2	6	16
COc1ccc(-c2nn(-c3ccccc3)cc2/C=C(\C#N)C(N)=O)cc1[N+](=O)[O-]	39	5	-1	3	2	16
CCS(=O)(=O)N1CCN(c2ccc(C(=O)NC3C4CC5CC(C4)CC3C5)cc2[N+](=O)[O-])CC1 (stereo not drawn)	55*	5	-1	1	-2	1
O=C(NCCN1CCN(c2ccccc2)CC1)c1ccc2c(c1)[nH]c(=S)n1c3ccccc3nc21	9	2	-2	1	-5	51*
COCCNc1oc(/C=C/c2ccccc2OC)nc1S(=O)(=O)c1ccccc1	.	-2	.	8	0	.
Brc1ccccc1OCCCCn1cnc2ccccc21	-4	7	-3	3	2	8
COc1ccc(Nc2ncc3c(n2)CC(c2ccc(C)cc2)CC3=O)cc1 (stereo not drawn)	-4	3	6	6	7	0
Nc1c(C(=O)N/N=C/c2cccnc2)oc2nc(-c3ccccc3)cc(-c3ccco3)c12	13	-27	.	-22	-38	40
CCCCC1=CC2=C(c3ccco3)C(=O)C(C)(OC(=O)c3ccc(OC)cc3)C(=O)C2=CN1Cc1ccccc1 (stereo not drawn)	-29	44*	.	37*	32	20
CCN1CCN(CC#CCOc2ccccc2OC)CC1	.	-6	.	5	2	.
Cc1ccc(N=Nc2ccc(O)c(/C=N\NC(=O)c3ccc(N)cc3)c2)cc1C	-23	5	-1	3	8	86*
COc1ccc(Cl)c(N2CCN(CCCNC(=O)Nc3ccc(C)cc3)CC2)c1	4	1	0	6	6	75*
O=c1c(/C=N\NS(=O)(=O)c2ccccc2)coc2ccc(Cl)cc12	.	1	.	-4	-12	.
CCOc1cc(/C=C(\C#N)c2[nH]nc(N)c2C#N)ccc1O	-56	-29	16	9	-1	78*
CN(CCCC[C@H](CNCc1ccc(-c2ccccc2)cc1)N1C[C@H](c2ccccc2)N(CCc2ccc(Cl)c(Cl)c2)C(=O)C1=O)Cc1ccc(-c2ccccc2)cc1	61*	.	.	.	.	21
COCCN1C(=O)/C(=C/c2ccc(OCc3ccc(C(=O)O)cc3)c(OC)c2)SC1=Nc1ccccc1	-57	1	-1	6	16	64*
Cc1cc(C)c2c(NC(=S)NC(=O)c3ccccc3)n[nH]c2n1	-20	-1	-1	5	5	11
